# Bioassay records as filed in PubChem BioAssay.
# NPC1 prom act = NPC1 promoter activation. Huh7 NPC1 promoter luciferase reporter, 24 h. Potency, µM (highest dose often 9.22 µM), without a hit: top-dose activation, usual class: activators. 320,000 tested, 2.4% active; note: % of control where 0% means no effect; nearly all actives have a fitted effect of over 60% in size
#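 Stably transfected Huh7 (NPC1 promoter→luciferase), 1500 cells/well in Opti-MEM + 10% FBS, 2 h settle, then compound 24 h at 37 °C. Luminescence after 10 min with Amplite reagent.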
# Rab9 promoter act = Rab9 promoter activation; Huh7 Rab9 promoter-luciferase reporter, luminescence, 24 h; Potency, µM (series often up to 9.22 µM), inactives show at the top dose activation, negative = inhibition, usual class: activators; 320,000 tested, 2.8% active; AID 485297; note: % of control where 0% means no effect; nearly all actives have a fitted effect of over 60% in size
#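 Promoter activation is measured as luciferase luminescence in Huh7 cells stably transfected with a Rab9 promoter–luciferase construct, following 24 h compound exposure at 37 °C and 10 min reagent incubation at ambient temperature.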
# SMN2 splice enh = SMN2 splice variant enhancement; HEK293 SMN2-luciferase splicing reporter, luminescence, 30-36 h; Potency, µM (doses to about 46.1 µM), without a hit: at the top dose activity change, positive = activation, most hits filed as activators; 210,000 tested, 2.8% active; AID 1458; note: % of control where 0% means no effect; nearly all actives have a fitted effect of over 55% in size
#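 HEK293 cells carry an SMN2 minigene-luciferase reporter in which exon 7 inclusion puts luciferase in frame. Cells were seeded at 2000 cells/well, attached for 10-12 hours, then exposed to compounds for 30-36 hours at 37C before ONE-Glo luminescence.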
# uPA generation = inhibitors of cell surface uPA generation; 330,000 tested, 0.31% active; Potency, µM (top dose mostly 38.3 µM), for inactives: at the highest dose activity change, negative = inhibition, most hits filed as inhibitors; cell surface uPA generation assay, qHTS; active = well fitted inhibition curve with a large enough effect; inconclusive = small, poorly fitted or top-dose-only effect; inactive = no such curve, though single readings can be large or run the other way; tested in mouse RAW 264.7 cells; note: % is set by controls: 0 for no effect and ±100 for the full control effect; nearly all actives have a fitted effect of over 55% in size
# ELG1 genotox = induces genotoxicity in HEK293T cells with luciferase-tagged ELG1 | HEK293T ELG1-luciferase reporter, luminescence, 16 h | 330,000 tested, 1.3% active | Potency, µM (top dose mostly 46 µM), inactives show top-dose activity change, positive = activation, actives largely listed as activators | AID 504466; note: % of control where 0% means no effect; nearly all actives have a fitted effect of over 60% in size
#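 HEK293T cells expressing luciferase-tagged ELG1 were treated with compound or DMSO for 16 hr at 37°C. Luciferase activity was then read after 30 min with ONE-Glo at room temperature; rising signal flags genetic stress.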
# FLuc counter = counter-screen for miR-21 project: firefly luciferase inhibitors or activators. purified FLuc, Km substrates, luminescence inhibition. Potency, µM (top dose mostly 57.5 µM), for the others: at the top dose activity change, negative = inhibition, actives largely listed as inhibitors. 360,000 tested, 6.9% active. AID 588342. P08659;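 note: plate controls were vehicle for no effect and reference inhibitor for full effect; nearly all actives have a fitted effect of over 55% in size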
# Target sequence (P08659 whole entry, looked up): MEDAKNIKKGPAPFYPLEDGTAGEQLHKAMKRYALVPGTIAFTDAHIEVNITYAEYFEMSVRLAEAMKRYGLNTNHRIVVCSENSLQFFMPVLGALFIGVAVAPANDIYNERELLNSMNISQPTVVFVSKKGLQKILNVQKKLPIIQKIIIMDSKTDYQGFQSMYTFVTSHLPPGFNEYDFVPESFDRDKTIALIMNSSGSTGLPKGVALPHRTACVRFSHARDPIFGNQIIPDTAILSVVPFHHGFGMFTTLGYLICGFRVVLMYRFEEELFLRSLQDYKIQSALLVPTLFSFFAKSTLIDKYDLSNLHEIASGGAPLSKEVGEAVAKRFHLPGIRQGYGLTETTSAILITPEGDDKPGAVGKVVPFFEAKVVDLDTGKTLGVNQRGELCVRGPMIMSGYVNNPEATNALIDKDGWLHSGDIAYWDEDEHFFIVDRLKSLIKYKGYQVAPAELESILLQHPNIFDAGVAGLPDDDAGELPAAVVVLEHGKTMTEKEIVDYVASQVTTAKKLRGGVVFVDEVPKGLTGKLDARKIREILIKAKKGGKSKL
#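 Purified P. pyralis luciferase, 10 nM final, with Km-level 10 uM D-luciferin and 10 uM ATP in 50 mM Tris acetate pH 7.5, 10 mM Mg acetate, 0.01% Tween-20, 0.05% BSA; 6-point qHTS titration about 60 µM downward; luminescence read.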
# Numbers without * were called inactive; ? = inconclusive; . = no result shown; [ ] = remark or other dose. Rows were chosen to be rich in hits. Some 7.3% of all compounds tested hit in one or more screens of this group. Unless noted, calls come from the whole dose curve; as a rule, active = well fitted curve in the direction sought with a large enough effect; inconclusive = small, poorly fitted or top-dose-only effect, or another doubt; inactive = no such curve, though single readings can be large; an effect the other way counts as inactive or inconclusive. Potency is the fitted concentration of half-maximal effect.
SMILES,NPC1 prom act,Rab9 promoter act,SMN2 splice enh,uPA generation,ELG1 genotox,FLuc counter
COc1ccc(/C=C2\Sc3ccc(C(=O)N4CCOCC4)cc3N(C)C2=O)cc1,1.8%,-0.2%,.,?,-0.7%,15.1µM*
Cc1sc(NC(=S)NC(=O)c2cccs2)nc1-c1ccc(C(C)C)cc1,1.5%,8.1%,-1.0%,.,-0.1%,4.3%
Sc1ccc2ccccc2c1CNCc1ccccc1,.,.,-4.0%[9.22 µM],.,.,.
C/C=C\C=C/C(=O)Nc1cccc(C2=NOC3(C2)C[C@H](C(N)=O)N(C(=O)Cc2ccc([N+](=O)[O-])cc2)C3)c1 (stereo partly drawn),-0.9%,1.2%,.,14.0%,8.3%,21.3µM*
Cc1ccc(-c2csc(NC(=O)c3ccccc3Cl)c2C(=O)O)cc1,-4.8%,4.5%,.,0.8%,0.6%,26.9µM*
O=C(NC(=S)N1CCOCC1)c1cn(-c2ccccc2)nc1-c1ccccc1,-0.4%,1.3%,.,?,-7.6%,16.9µM*
COC(=O)c1ccc2c(c1)sc(=NC(=O)c1ccc(S(=O)(=O)N3CCCCC3)cc1)n2C,.,.,.,.,.,-1.4%
Cc1c(NC(=O)c2ccc(Cl)nc2)cccc1-c1nc2cccnc2s1,3.0%,-3.5%,.,3.4%,-9.6%,13.5µM*
Oc1ccccc1/C=N/NC(=S)NC1CC2C=CC1C2 (stereo not drawn),?,?,.,2.3%,?,13.5µM*
COc1ccc2c(c1OC)C(=O)OC2Nc1nc(-c2ccc(-c3ccccc3)cc2)cs1 (stereo not drawn),0.708µM*,0.708µM*,2.24µM*,?,3.26µM*,1.35µM*
O=C(NCCCN1CCCC1=O)C1CCN(S(=O)(=O)c2cccc(Cl)c2Cl)CC1,6.0%,-3.3%,.,15.9%,1.2%,-0.6%
Cc1cc(=O)oc2cc(NC(=O)c3ccccc3Cl)ccc12,3.16µM*,3.55µM*,.,-2.7%,14.6µM*,10.7µM*
Cc1ccc(CNC(=O)CCn2cc(-c3ccc(C)cc3)nc2-c2ccncc2)cc1,-3.7%,3.8%,.,13.2%,-0.7%,1.5%
Cc1ccc(-n2c(=O)c3c(cnn3C)n(CC(=O)Nc3cccc(C)c3)c2=O)cc1,.,.,2.7%,.,.,-11.8%
Cc1cc2nc(N3CCN(C(=O)c4cccs4)CC3)sc2cc1C,3.98µM*,2.82µM*,.,5.5%,10.3%,?
CCn1nc(NS(=O)(=O)c2ccc(NC(C)=O)cc2)c2cc3cc(C)ccc3nc21,8.7%,5.4%,.,-3.4%,12.0%,10.7µM*
COc1ccc(C)cc1NC(=O)CCc1c(C)nn(-c2ccc(N3CCCCC3)nn2)c1C,?,?,.,-1.9%,4.4%,12µM*
CCCOc1ccc(OCCSc2nnc(N)s2)cc1,?,?,?,-3.3%,12.6µM*,4.78µM*
COc1cc(C)ccc1OCc1cc(C(=O)N(Cc2c(C)nn(C)c2C)C2CC2)no1,?,?,.,-4.2%,13.6%,12µM*
CCCC(=O)c1cc(O)c(O)cc1O,.,.,-0.2%,.,.,.
CCSc1ncc(Cl)c(C(=O)N(Cc2ccc(C(C)(C)C)cc2)C2CCS(=O)(=O)C2)n1 (stereo not drawn),.,.,-5.6%,.,.,-5.3%
CC(=O)N1CCC2(CC1)OC(=O)C(C)=C2C(=O)Nc1ccccc1C(F)(F)F,.,.,.,.,.,1.6%
CCCCS/C(N)=N/N=C/c1cc(C)ccc1O,18.4%,4.7%,14.6%,-5.3%,?,16.9µM*
CC(C)(C)c1ccc(/C=C2/SC(N3CCCC3)=NC2=O)cc1,-2.7%,11.1%,.,0.2%,2.8%,12µM*
COc1cccc(OC(=O)CSc2nnc(-c3ccccc3OC)o2)c1,.,.,.,.,.,-5.4%
SMILES,NPC1 prom act,Rab9 promoter act,SMN2 splice enh,uPA generation,ELG1 genotox,FLuc counter
O=C(Cc1nc2ccccc2[nH]1)c1ccc([N+](=O)[O-])cc1,3.16µM*,?,.,-2.9%,?,15.1µM*
CCC(=O)N/C(N)=N/c1nc(C)c2cc(OC)ccc2n1,-0.9%,22.9%,?,.,10.3µM*,10.7µM*
CCCc1ccc(S(=O)(=O)N2CCN(C(C)C(=O)NCc3ccccc3)CC2)cc1 (stereo not drawn),-4.9%,-8.7%,.,?,-6.2%,-1.1%
CCCCNC(=O)C1CCN(c2nc3ccccc3nc2C(F)(F)F)CC1,.,.,.,.,.,-6.0%
CSc1ccc(-c2nc3cnccn3c2Nc2ccc3c(c2)OCO3)cc1,-0.2%,-4.4%,-2.3%,-8.2%,-0.6%,19µM*
Cc1ccc(CNC(=O)CS(=O)(=O)c2cccc3nsnc23)cc1,.,.,.,.,.,-1.2%
Cc1ccc(NC(=O)CSc2nc(=O)n(CCN3CCOCC3)c3c2CCC3)c(C)c1,.,.,.,.,.,-3.4%
COc1ccc(NC(=O)C2(S(=O)(=O)c3ccc(C)cc3)CC2)cc1OC,0.7%,3.0%,.,1.3%,3.7%,0.0%
O=C(NCCC(=O)N1CCN(c2ccccn2)CC1)c1ccc([N+](=O)[O-])cc1,.,.,.,-5.6%,-0.7%,.
CC(C)(C)C1CCc2nc(NC(=O)COc3ccccc3[N+](=O)[O-])sc2C1 (stereo not drawn),.,.,.,.,.,-5.3%
CC(C)NC(=O)NC(=O)COc1ccc(Br)cc1Br,1µM*,2µM*,2.51µM*,1.6%,3.26µM*,1.2µM*
O=C(/C=C/c1ccncc1)c1cc(Cl)ccc1O,1.2%,-1.1%[1.84 µM],.,-1.4%,0.5%,4.3%
CCN(CC)S(=O)(=O)c1ccc(-c2nnc(SCC(=O)Nc3nc(C)cs3)o2)cc1,4.9%,-13.2%,5.8%,-5.0%,-4.6%,-2.2%
COc1c(-c2ccc(O)cc2)oc2cc(O)cc(O)c2c1=O,-6.7%,0.4%,.,?,16.3%,-11.3%
CCOc1cccc(C(=O)Nc2nccs2)c1,?,?,?,-4.7%,?,15.1µM*
COc1cc(-c2cc(OC)c3c(C)oc(C)c3c(=O)c2)ccc1OC(=O)c1cccc(C)c1,.,.,.,.,.,3.3%
O=Cc1c(OCc2ccccc2)ccc2ccccc12,?,?,14.1µM*,1.3%,?,12µM*
Nc1ncc(S(=O)(=O)Nc2ccc(F)cc2F)cn1,.,.,.,.,.,0.5%
Cc1ccc(C2=Nc3ccccc3N(CC(=O)NCc3ccccc3Cl)C(=O)C2)cc1C,.,.,.,.,.,9.53µM*
Cn1c(=O)[nH]c(=O)c2c1nc(SCCC(=O)O)n2Cc1cccc(Br)c1,-3.0%,2.0%,.,2.9%,2.3%,2.6%
O=C(CCCN1C(=O)S/C(=C\C=C\c2ccccc2)C1=O)Nc1ccc(C(=O)O)cc1,?,?,.,-0.9%,22.1%,21.3µM*
COc1ccccc1NC(=O)Nc1nc(CC(=O)Nc2ccc(F)cc2)cs1,-3.9%,-3.4%,.,-10.9%,-3.7%,-9.7%
Cc1csc2c(=O)sc(NC(=O)c3ccc(F)cc3)nc12,0.3%,-0.8%,.,-1.3%,1.8%,0.5%
COc1ccc2c(c1)c1c(c(=O)n(Cc3ccccc3)c(=O)n1Cc1cccc(Cl)c1)n2C,.,.,.,.,.,-1.7%
Cc1cccc(C)c1Nc1c(-c2ccc(N3CCOCC3)cc2)nc2cnccn12,-1.7%,-2.4%,.,-9.5%,5.4%,?
Cc1c(C)c2ccc(OCC(=O)N3CCC(C(=O)O)CC3)cc2oc1=O,-0.8%,-1.2%,.,-20.4%,-1.3%,19µM*
Cc1cccc(NC(=O)c2ccc([N+](=O)[O-])cc2Cl)n1,-1.3%,15.8%,-5.9%,4.6%,-0.6%,-14.0%
Cc1ccc(NC(=O)Nc2cccc(Cl)c2)c(C(=O)O)c1,17.6%,-4.5%,-6.5%,?,8.4%,12µM*
